How the values were obtained:
[1] = biological target: T1, Inhibitor of nuclear factor kappa-B kinase subunit epsilon (Homo sapiens) (UniProt Q14164); conditions: at 1 µM;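 note: reported values are averaged percent inhibition figures against human IKKε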
T1 sequence (whole entry): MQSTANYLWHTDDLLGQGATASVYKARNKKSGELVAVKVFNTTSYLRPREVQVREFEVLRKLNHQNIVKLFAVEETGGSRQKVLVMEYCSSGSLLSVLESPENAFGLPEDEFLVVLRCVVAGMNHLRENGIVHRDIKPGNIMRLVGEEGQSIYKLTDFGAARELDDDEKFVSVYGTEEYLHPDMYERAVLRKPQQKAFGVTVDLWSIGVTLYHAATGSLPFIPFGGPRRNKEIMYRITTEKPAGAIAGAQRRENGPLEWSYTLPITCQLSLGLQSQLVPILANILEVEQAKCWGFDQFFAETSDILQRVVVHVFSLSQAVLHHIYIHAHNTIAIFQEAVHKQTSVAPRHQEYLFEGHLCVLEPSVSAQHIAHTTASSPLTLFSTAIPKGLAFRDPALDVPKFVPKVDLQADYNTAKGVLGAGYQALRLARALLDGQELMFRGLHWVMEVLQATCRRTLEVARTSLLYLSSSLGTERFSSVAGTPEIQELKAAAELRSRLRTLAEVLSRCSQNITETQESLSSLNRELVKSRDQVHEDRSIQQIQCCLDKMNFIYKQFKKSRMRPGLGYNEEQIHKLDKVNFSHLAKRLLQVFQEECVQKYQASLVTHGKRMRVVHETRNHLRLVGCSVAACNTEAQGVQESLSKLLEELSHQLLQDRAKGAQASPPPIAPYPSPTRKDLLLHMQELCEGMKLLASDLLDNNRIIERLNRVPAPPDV

[2] = biological target: T2, Serine/threonine-protein kinase Nek1 (Homo sapiens) (UniProt Q96PY6); conditions: at 0.1 µM
T2 sequence (whole entry): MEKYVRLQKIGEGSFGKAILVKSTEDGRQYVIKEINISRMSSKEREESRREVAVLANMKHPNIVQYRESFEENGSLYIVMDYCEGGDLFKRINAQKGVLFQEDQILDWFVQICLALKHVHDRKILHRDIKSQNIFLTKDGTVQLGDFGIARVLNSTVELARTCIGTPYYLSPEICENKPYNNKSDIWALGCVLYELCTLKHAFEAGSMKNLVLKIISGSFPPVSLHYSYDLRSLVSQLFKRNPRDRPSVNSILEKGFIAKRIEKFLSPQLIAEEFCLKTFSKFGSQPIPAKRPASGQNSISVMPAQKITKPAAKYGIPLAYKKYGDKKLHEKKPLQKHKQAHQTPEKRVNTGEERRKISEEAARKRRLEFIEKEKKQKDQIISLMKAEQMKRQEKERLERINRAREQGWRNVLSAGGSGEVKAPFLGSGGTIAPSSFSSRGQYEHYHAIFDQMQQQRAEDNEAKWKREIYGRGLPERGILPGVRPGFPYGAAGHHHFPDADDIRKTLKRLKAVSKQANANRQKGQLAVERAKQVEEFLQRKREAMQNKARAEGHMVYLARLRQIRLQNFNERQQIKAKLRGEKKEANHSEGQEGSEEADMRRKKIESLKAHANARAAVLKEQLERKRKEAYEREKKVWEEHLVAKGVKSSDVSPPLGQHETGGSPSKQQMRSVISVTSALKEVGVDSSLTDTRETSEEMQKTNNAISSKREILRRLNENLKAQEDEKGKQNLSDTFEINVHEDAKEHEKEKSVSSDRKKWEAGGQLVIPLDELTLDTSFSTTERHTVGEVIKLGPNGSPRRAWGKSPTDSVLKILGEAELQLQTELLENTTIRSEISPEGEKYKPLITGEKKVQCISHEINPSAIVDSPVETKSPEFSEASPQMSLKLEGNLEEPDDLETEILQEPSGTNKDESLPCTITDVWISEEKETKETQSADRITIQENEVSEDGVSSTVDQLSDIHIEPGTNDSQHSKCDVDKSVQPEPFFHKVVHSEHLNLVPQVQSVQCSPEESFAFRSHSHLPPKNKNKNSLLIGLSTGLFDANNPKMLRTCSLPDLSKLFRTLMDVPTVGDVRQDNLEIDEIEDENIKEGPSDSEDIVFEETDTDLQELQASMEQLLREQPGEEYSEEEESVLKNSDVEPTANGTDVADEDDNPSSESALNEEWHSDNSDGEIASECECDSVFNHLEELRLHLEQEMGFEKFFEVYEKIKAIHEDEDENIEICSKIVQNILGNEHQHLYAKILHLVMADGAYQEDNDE

[3] = biological target: T2, Serine/threonine-protein kinase Nek1 (Homo sapiens); conditions: at 1 µM
[4] = biological target: T3, Serine/threonine-protein kinase Nek2 (Homo sapiens) (UniProt P51955); conditions: at 0.1 µM
T3 sequence (whole entry): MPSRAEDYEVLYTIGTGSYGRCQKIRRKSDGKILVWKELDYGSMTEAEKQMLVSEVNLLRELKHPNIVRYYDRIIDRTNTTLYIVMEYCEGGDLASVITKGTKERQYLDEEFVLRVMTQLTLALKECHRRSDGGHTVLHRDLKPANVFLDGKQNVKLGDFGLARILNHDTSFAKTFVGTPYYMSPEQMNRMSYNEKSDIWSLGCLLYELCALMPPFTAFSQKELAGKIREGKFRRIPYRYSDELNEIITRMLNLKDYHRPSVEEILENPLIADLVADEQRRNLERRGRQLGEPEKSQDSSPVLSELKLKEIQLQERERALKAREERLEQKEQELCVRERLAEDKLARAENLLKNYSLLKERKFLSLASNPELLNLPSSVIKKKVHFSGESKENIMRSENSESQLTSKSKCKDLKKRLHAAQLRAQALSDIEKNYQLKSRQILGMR

[5] = biological target: T3, Serine/threonine-protein kinase Nek2 (Homo sapiens); conditions: at 1 µM
[6] = biological target: Serine/threonine-protein kinase Nek6 (Homo sapiens) (UniProt Q9HC98); conditions: at 0.1 µM
[7] = biological target: Serine/threonine-protein kinase Nek6 (Homo sapiens) (UniProt Q9HC98); conditions: at 1 µM
[8] = biological target: Serine/threonine-protein kinase Nek7 (Homo sapiens) (UniProt Q8TDX7); conditions: at 0.1 µM
[9] = biological target: Serine/threonine-protein kinase Nek7 (Homo sapiens) (UniProt Q8TDX7); conditions: at 1 µM
[10] = biological target: T4, Serine/threonine-protein kinase Nek9 (Homo sapiens) (UniProt Q8TD19); conditions: at 0.1 µM;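 note: reported value is the mean percent inhibition of NEK9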
T4 sequence (whole entry): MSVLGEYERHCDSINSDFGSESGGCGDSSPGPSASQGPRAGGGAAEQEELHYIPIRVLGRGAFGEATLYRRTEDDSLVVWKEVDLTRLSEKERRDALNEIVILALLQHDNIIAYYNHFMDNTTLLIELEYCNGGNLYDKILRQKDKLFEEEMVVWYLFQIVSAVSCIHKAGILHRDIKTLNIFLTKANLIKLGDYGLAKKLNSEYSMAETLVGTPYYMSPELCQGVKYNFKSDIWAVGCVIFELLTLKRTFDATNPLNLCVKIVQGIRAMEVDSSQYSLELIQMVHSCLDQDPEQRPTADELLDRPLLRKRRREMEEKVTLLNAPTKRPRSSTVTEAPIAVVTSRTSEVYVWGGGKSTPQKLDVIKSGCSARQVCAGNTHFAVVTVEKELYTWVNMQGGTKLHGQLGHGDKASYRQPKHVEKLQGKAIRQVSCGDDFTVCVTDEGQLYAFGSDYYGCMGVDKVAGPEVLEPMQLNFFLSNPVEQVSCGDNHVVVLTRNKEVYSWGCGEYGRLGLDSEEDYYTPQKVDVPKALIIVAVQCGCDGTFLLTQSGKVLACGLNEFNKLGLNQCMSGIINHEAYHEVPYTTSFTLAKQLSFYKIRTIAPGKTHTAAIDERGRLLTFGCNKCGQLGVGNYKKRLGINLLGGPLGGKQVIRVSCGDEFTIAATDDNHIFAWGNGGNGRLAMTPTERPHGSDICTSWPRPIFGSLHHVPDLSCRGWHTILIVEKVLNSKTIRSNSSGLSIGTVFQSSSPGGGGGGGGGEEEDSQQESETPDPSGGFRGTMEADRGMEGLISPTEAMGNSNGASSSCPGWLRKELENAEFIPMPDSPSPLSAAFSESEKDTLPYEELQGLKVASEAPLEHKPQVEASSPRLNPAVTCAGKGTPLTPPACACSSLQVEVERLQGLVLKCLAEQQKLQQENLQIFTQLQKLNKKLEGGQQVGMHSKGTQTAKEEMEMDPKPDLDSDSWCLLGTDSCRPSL

Chain of Serine/threonine-protein kinase Nek6 (Homo sapiens) (Q9HC98 whole entry): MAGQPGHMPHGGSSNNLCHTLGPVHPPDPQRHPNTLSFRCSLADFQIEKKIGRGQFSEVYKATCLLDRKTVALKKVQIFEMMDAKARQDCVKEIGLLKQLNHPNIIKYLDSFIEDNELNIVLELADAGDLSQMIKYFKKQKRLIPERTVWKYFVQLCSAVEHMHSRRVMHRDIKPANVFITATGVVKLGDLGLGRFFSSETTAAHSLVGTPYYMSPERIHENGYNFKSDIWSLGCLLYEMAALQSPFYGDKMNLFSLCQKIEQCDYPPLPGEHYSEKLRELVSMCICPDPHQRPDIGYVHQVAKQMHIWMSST
Chain of Serine/threonine-protein kinase Nek7 (Homo sapiens) (Q8TDX7 whole entry, looked up): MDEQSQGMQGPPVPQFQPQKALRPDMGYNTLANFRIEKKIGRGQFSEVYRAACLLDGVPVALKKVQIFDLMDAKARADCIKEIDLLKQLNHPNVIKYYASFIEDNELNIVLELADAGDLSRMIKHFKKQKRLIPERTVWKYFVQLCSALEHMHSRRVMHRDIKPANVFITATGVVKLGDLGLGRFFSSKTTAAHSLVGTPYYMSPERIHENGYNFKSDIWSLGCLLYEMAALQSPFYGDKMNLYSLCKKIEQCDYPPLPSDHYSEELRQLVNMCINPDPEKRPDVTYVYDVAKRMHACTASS

Compound	inhibition [1] [%]	inhibition [2] [%]	inhibition [3] [%]	inhibition [4] [%]	inhibition [5] [%]	inhibition [6] [%]	inhibition [7] [%]	inhibition [8] [%]	inhibition [9] [%]	inhibition [10] [%]
C[C@@H](Oc1cc(-n2cnc3ccc(OCC4CCN(C)CC4)cc32)sc1C(N)=O)c1ccccc1C(F)(F)F	-1.35	18.4	60.5	23.6	69.2	-1.61	0.33	-2.74	-0.71	88.3
CCCN1CCCC(c2ccc(Nc3nc(Nc4cc(F)ccc4C(N)=O)c4cc[nH]c4n3)c(OC)c2)C1 (stereo not given)	8.28	3.63	21.6	6.55	11.1	1.92	3.03	6.42	7.03	9.57
Cc1ccc(C(=O)NC2CC2)cc1-c1ccc2[nH]ncc2c1	-3.47	-0.31	1.87	-2.19	0.98	-3.09	-3.72	-7.62	-4.5	0.32
COc1ccc2ncnc(Nc3ccc(OCc4ccccc4)cc3)c2c1	1.06	0.79	4.16	1.74	1.37	4.45	2.35	2.47	2.49	-0.31
CC(C)c1ccc(Nc2nccc(-c3cnn4ncccc34)n2)cc1	7.95	3.1	13.5	3.86	8.45	1.7	3.3	3.35	4.87	11.3
Cc1nc(-c2ccccc2)n2nc(NCCCN3CCOCC3)ncc12	6.26	1.82	1.68	3.14	1.97	-0.18	3.25	1.2	2.34	7.69
CN(C)CCCn1c(-c2nonc2N)nc2cnccc21	4.6	2.29	2.28	5.09	5.23	0.8	5.07	6.28	1.98	8.39
C[C@@H](Oc1cc(-n2cnc3ccc(OC[C@@H](O)CO)cc32)sc1C(N)=O)c1ccccc1Cl	-0.86	13.6	55	3.01	19.7	-1.54	-3.82	0.63	0.36	62.4

Source: ChEMBL document CHEMBL1961873, “Compounds: GSK PKIS; Assays: Nanosyn kinase panel” (2012)
